# PubChem BioAssay (NCI)
# The panel holds about 79,000 compounds, 15% with a hit somewhere; the sample as a whole holds those more often. Unmarked numbers belong to inactive results. Activity calls are given as the source filed them. No stated cut-off is given here; in the data, active means growth inhibition above about 70%; inactive means the rest.
# Test: NCI Yeast Anticancer Drug Screen. Data for the wt1 strain (AID 149);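 further: 0% = growth of vehicle-treated wt1 cultures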
# Details: S. cerevisiae wt1 strain (SPY 50644) growth inhibition; at 100.0 µM; stronger effect = higher value
# Outline: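 Yeast wt1 strain exposed to compounds; growth inhibition measured relative to vehicle-treated controls.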
row,Compound,growth inhibition
1,CCN(CC)CC[n+]1ccc2c(C)c3[nH]c4ccc(O)cc4c3c(C)c2c1,8%
2,O=[n+]1c2ccc(Cl)cc2n([O-])c2ccc(Cl)cc21,12%
3,CCOP(=O)(OCC)C(Cc1ccccc1)N=C(c1ccccc1)c1ccccc1 (centres undefined),98% (active)
4,CC[C@@]1(O)C(=O)OCc2c1cc1n(c2=O)Cc2cc3c(N)cccc3nc2-1,-1%
5,COC1C=COC2(C)Oc3c(C)c(O)c4c(c3C2=O)/C(=N/C2CCC(O)OC2C)C=C(NC(=O)/C(C)=C\C(=O)C2CC2C(O)C(C)C(O)C(C)C(OC(C)=O)C1C)C4=O (centres undefined),11%
6,COc1cc2c(c(OC)c1OC)-c1c(cc3c(c1OC)OCO3)CC(C)C(C)(O)C2OC(=O)c1ccccc1 (centres undefined),3%
7,O=c1ssc2ncccc12,97% (active)
8,O=C1C2C(C(=O)N1c1ccc(OCc3ccccc3)cc1)C1c3ccccc3C2C2CCCCN21 (centres undefined),75% (active)
9,COc1ccc(-c2cn(-c3ccc(I)cc3)c3ncnc(N)c23)cc1,-2%
10,CCOC(=O)C(NC(=O)c1ccccc1)(N1CCN(c2cc3c(cc2F)c(=O)c(C(=O)O)cn3C2CC2)CC1)C(F)(F)F (centres undefined),2%
11,C/C(=N\O)C1CC2C=C(C#N)C1N(Cc1ccccc1)C2 (centres undefined),-1%
12,CC/C(=C(\c1ccccc1)c1ccc(OCCN(C)C)cc1)c1ccccc1,50%
13,COc1ccccc1N=NC(C(=O)c1ccccc1)C(=O)c1ccccc1,96% (active)
14,CC(O)C(O)C(O)C(/C=N\Nc1ccccc1)=N/Nc1ccccc1 (centres undefined),96% (active)
15,COc1ccc(/C=C2\SC(=S)N(/C=C/c3nc4ccccc4[nH]c3=O)C2=O)cc1OC,90% (active)
16,N#CN=Nc1cc(Cl)c(N=NC#N)cc1Cl,47%
17,Cc1ccc(S(=O)(=O)Oc2cc(Cl)c(Cl)cc2Cl)cc1,-12%
18,c1ccc2c(c1)Oc1cccc3cccc-2c13,10%
19,O=C(c1ccc(Cl)cc1Cl)C(Cl)Cl,98% (active)
20,CC(C)C1=CCC2C(=C1)CCC1C(C)(C(=O)O)CCCC21C (centres undefined) (tested in a mixture with another compound),97% (active)

row,Compound,growth inhibition
1,COc1cc(/C=C2\CCc3ccccc3C2=O)cc(OC)c1OC,76% (active)
2,CC(=O)[O][Bi]([c]1ccccc1)[c]1ccccc1,94% (active)
3,S=C(N/N=C/c1ccccn1)Nc1ccc(Cl)cc1,42%
4,COc1cc(CC2CC(c3ccc4c(c3)OCO4)OC2=O)cc(OC)c1OC (centres undefined),0%
5,CNC1C(OC2C(OC3C(O)C(O)C(N=C(N)N)C(O)C3N=C(N)N)OC(C)C2(O)CO)OC(CO)C(O)C1O (centres undefined),-4%
6,NNC(=O)CCc1ccc2ccc3ccccc3c2c1,18%
7,Oc1ccc2ccccc2c1C(c1ccc(Cl)cc1)c1c(O)ccc2ccccc12,84% (active)
8,CCCCN(CCCC)CCSc1ccc(Cl)cc1,93% (active)
9,CCC(C)COC(=O)c1ccc(N=Cc2ccc(C=Nc3ccc(C(=O)OCC(C)CC)cc3)cc2)cc1 (centres undefined),3%
10,CC1(C)C(=O)OC(n2cc(F)c(=O)[nH]c2=O)C1=O (centres undefined),1%
11,O=[N+]([O-])CC(SCc1ccccc1)c1ccc2c(c1)OCO2 (centres undefined),98% (active)
12,COc1cc2c(cc1[N+](=O)[O-])C(=O)C(Br)(Br)CCC2,98% (active)
13,OCC1OC(OCC(O)C(O)C(O)C(/C=N/Nc2ccccc2)=N/Nc2ccccc2)C(O)C(O)C1O (centres undefined),28%
14,COc1ccc(N=C2C(=O)Nc3ccc(Br)cc32)cc1,15%
15,Cn1c(=O)c2ccccc2c2ccccc21,21%
16,CC[n+]1ccc2c(C)c3[nH]c4ccc(O)cc4c3c(C)c2c1,14%
17,CC(=O)ON1C(=O)c2cccc3cccc(c23)C1=O,97% (active)
18,COc1ccc2ccc3ccccc3c2c1C=O,93% (active)
19,OC1CCCc2c1cc1ccc3cccc4ccc2c1c34 (centres undefined),92% (active)
